Test results published in PubChem BioAssay (Tox21).
Inconclusive results are not listed. Calls of active or inactive are those of the source. Unless noted, the call rests on the fitted dose curve; in most records, active means well fitted curve in the direction sought with a large enough effect in the repeat runs; inconclusive means weak or mixed curves; inactive means no such curve, though single readings can be large; an effect the other way counts as inactive or inconclusive.

How the values were obtained:
[1] = qHTS assay to identify small molecule agonists of the peroxisome proliferator-activated receptor delta (PPARd) signaling pathway - cell viability counter screen (AID 743211); further: nearly all actives have a fitted effect of over 55% in size; further: potency means the concentration at half of the fitted maximal effect
How it was run: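 Read-out: CellTiter-Glo luminescence, 30 min RT, measured in the same wells as the beta-lactamase reporter. Cells: GeneBLAzer PPAR delta UAS-bla HEK293H, 3000 cells/well, compound exposure 17 h at 37C.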

[2] = qHTS assay to identify small molecule agonists of the farnesoid-X-receptor (FXR) signaling pathway - cell viability counter screen (AID 743218); further: nearly all actives have a fitted effect of over 45% in size; further: potency means the concentration at half of the fitted maximal effect
How it was run: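 In GeneBLAzer FXR-UAS-bla HEK 293T cells, compounds act for 16 h at 37 C. Cell viability is then scored in the reporter wells by CellTiter-Glo, 30 min at RT, luminescence.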

[3] = qHTS assay to identify small molecule antagonists of the peroxisome proliferator-activated receptor delta (PPARd) signaling pathway - cell viability counter screen (AID 743213); further: nearly all actives have a fitted effect of over 50% in size; further: potency means the concentration at half of the fitted maximal effect
How it was run: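 Luminescence from CellTiter-Glo, added after the bla read and incubated 30 min at room temperature, gives viability of HEK293H PPARd-bla cells exposed to compounds for 17 h at 37 C with 300 nM L165041.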

[4] = qHTS assay to identify small molecule antagonists of the farnesoid-X-receptor (FXR) signaling pathway - cell viability counter screen (AID 743221; active means well fitted cell-killing curve with a large enough effect in the repeat runs, not every such curve was filed as active; further: nearly all actives have a fitted effect of over 50% in size; further: potency means the concentration at half of the fitted maximal effect)
How it was run: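 HEK 293T FXR-bla cells, 5 h pre-incubation; compound + CDCA 50 uM final, 16 h, 37 C; beta-lactamase FRET read first, then CellTiter-Glo luminescence, 30 min RT.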

[5] = target: Vitamin D3 receptor (Homo sapiens) (UniProt P11473); assay: qHTS assay to identify small molecule agonists of the vitamin D receptor (VDR) signaling pathway (AID 743222; calls by dose curve; further: potency means the concentration at half of the fitted maximal effect)
How it was run: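 Agonist activity measured in VDR-bla reporter cells. Exposure 16 h, 37C, 5% CO2; detection by B/G FRET substrate, 2 h RT.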

[6] = target: Vitamin D3 receptor (Homo sapiens) (UniProt P11473); assay: qHTS assay to identify small molecule antagonists of the vitamin D receptor (VDR) signaling pathway (AID 743223; active means well fitted inhibition curve with a large enough effect in the signal ratio in the repeat runs, not every such curve was filed as active; the % refers to the signal ratio; further: potency means the concentration at half of the fitted maximal effect)
How it was run: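 Beta-lactamase reporter read-out: FRET substrate fluorescence after 2 h at room temperature, following 16 h exposure of VDR-bla cells to test compound plus 3 nM (final) 1alpha,25-dihydroxyvitamin D3 agonist at 37C.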

[7] = target: Peroxisome proliferator-activated receptor delta (Homo sapiens) (UniProt Q03181); assay: qHTS assay to identify small molecule antagonists of the peroxisome proliferator-activated receptor delta (PPARd) signaling pathway (AID 743215; active means well fitted inhibition curve with a large enough effect in the signal ratio in the repeat runs, not every such curve was filed as active; the % refers to the signal ratio;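 further: cells stimulated with agonist L165041 at 300 nM final during compound exposure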; further: potency means the concentration at half of the fitted maximal effect)
How it was run: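 Antagonist-mode beta-lactamase reporter screen: HEK293H cells with UAS-bla under PPARd control, stimulated by 300 nM L165041 (final) alongside test compound for 17 h at 37 C, then FRET fluorescence after 2 h substrate incubation.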

[8] = target: Bile acid receptor (Homo sapiens) (UniProt Q96RI1); assay: qHTS assay to identify small molecule agonists of the farnesoid-X-receptor (FXR) signaling pathway (AID 743220; active means well fitted activation curve with a large enough effect in the signal ratio in the repeat runs, not every such curve was filed as active; the % refers to the signal ratio; further: potency means the concentration at half of the fitted maximal effect)
How it was run: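 Beta-lactamase reporter under UAS control in GeneBLAzer FXR HEK 293T cells (5000/well) measured with LiveBLAzer FRET substrate after 2 h at room temperature. Compound exposure lasted 16 h at 37C.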

[9] = target: Peroxisome proliferator-activated receptor delta (Homo sapiens) (UniProt Q03181); assay: qHTS assay to identify small molecule agonists of the peroxisome proliferator-activated receptor delta (PPARd) signaling pathway (AID 743212; calls by dose curve; further: potency means the concentration at half of the fitted maximal effect)
How it was run: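 Quantitative high-throughput agonist screen in a HEK293H beta-lactamase reporter line under UAS control. Compounds in DMSO, at 37 C. Fluorescence read after 2 h with FRET substrate at room temperature.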

[10] = target: Bile acid receptor (Homo sapiens) (UniProt Q96RI1); assay: qHTS assay to identify small molecule antagonists of the farnesoid-X-receptor (FXR) signaling pathway (AID 743217; active means well fitted inhibition curve with a large enough effect in the signal ratio in the repeat runs, not every such curve was filed as active; the % refers to the signal ratio)
How it was run: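 Beta-lactamase reporter under UAS control in HEK 293T cells; compound exposure 16 h at 37 °C in the presence of chenodeoxycholic acid (50 uM final); signal from B/G FRET substrate after 2 h at room temperature.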

Measured: Potency

Chain of Bile acid receptor (Homo sapiens) (Q96RI1 whole entry, looked up): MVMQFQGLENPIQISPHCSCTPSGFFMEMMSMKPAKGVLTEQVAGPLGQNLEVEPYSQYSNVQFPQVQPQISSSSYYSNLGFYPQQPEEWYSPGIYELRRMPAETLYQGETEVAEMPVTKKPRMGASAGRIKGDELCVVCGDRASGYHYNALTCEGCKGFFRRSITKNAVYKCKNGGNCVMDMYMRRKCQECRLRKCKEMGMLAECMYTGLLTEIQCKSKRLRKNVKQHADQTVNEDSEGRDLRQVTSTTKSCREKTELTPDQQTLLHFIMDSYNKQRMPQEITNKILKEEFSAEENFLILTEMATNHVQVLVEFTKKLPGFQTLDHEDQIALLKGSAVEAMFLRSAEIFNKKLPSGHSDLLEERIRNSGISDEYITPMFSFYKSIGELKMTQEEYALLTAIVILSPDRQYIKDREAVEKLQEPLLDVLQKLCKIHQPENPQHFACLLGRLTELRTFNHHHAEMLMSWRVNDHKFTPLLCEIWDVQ
Chain of Vitamin D3 receptor (Homo sapiens) (P11473 whole entry, looked up): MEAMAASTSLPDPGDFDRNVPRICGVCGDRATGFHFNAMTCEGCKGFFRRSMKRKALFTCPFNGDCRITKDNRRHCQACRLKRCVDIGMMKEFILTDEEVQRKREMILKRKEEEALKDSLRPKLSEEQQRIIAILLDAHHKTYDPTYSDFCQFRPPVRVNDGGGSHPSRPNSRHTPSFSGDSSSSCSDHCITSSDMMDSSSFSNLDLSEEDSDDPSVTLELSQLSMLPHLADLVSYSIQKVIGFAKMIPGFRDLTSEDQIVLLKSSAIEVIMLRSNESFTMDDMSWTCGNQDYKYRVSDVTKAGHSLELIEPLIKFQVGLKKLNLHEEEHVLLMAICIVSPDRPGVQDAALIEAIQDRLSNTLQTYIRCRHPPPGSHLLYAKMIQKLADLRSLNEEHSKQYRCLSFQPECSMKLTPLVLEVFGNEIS
Chain of Peroxisome proliferator-activated receptor delta (Homo sapiens) (Q03181 whole entry, looked up): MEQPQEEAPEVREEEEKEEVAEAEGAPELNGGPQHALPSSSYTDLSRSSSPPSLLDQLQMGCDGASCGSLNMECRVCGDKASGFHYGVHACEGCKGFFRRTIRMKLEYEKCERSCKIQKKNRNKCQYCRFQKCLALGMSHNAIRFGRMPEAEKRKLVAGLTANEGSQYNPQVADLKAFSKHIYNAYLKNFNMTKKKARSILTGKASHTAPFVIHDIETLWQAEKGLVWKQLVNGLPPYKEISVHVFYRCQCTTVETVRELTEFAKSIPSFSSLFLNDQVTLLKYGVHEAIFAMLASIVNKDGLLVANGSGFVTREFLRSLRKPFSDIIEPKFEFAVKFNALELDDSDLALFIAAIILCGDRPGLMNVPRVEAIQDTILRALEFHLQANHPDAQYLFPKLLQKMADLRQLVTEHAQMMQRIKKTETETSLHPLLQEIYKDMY

CC1=Nc2ccc3ccccc3c2C1(C)C
inactive: [1] | [2]

OC1(c2ccccc2)CCNCC1
inactive: [1] | [3] | [2] | [4] | [5] | [6]

C[C@@H]1CC(=O)NN=C1c1ccc(NN=C(C#N)C#N)cc1
inactive: [1] | [3] | [2]

CC(C)COCC(CN(Cc1ccccc1)c1ccccc1)N1CCCC1 (configuration not stated)
inactive: [7] | [8]
active: [1] 21.1 µM | [2] 33.5 µM

Cc1[nH]cnc1CN1CCc2c(c3ccccc3n2C)C1=O
inactive: [1] | [3] | [2] | [4] | [5] | [6]

CC1(C)S[C@@H]2[C@H](NC(=O)C(c3ccccc3)S(=O)(=O)O)C(=O)N2[C@H]1C(=O)O (some centres not stated)
inactive: [1] | [3] | [2] | [5] | [6]

CC1(C)[C@@H](OC(=O)CCC(=O)O)CC[C@]2(C)[C@H]3C(=O)C=C4[C@@H]5C[C@@](C)(C(=O)O)CC[C@]5(C)CC[C@@]4(C)[C@]3(C)CC[C@@H]12
inactive: [1] | [3] | [2]

CN1C[C@H](C(=O)N[C@]2(C)O[C@@]3(O)[C@@H]4CCCN4C(=O)[C@H](Cc4ccccc4)N3C2=O)C[C@@H]2c3cccc4[nH]cc(c34)C[C@H]21
active: [1] 23.7 µM | [2] 26.6 µM

O=c1cc(-c2ccccc2)oc2cc(O)cc(O)c12
inactive: [1] | [3] | [4]

Oc1ccc(Cl)c2cccnc12
active: [1] 0.596 µM | [7] 1.06 µM
inactive: [2] | [8] | [4]

CC(C)C=O
inactive: [1] | [3] | [5] | [6]

COC(=O)c1nc(Cl)c(Cl)nc1N
active: [1] 29.8 µM | [3] 29.8 µM | [8] 29.8 µM | [5] 11.9 µM

CC(C)(c1ccccc1)c1ccccc1
inactive: [1] | [3] | [2] | [4] | [5] | [6]

C=Cc1ccc(S(=O)(=O)O)cc1
inactive: [1] | [7] | [6]

Oc1cccc(O)c1O
inactive: [1] | [7] | [2] | [4] | [5] | [6]

CCCCCCCCCCC(=O)O
inactive: [1] | [7] | [2] | [4]

CC1=C(CC=O)C(C)(C)CCC1
inactive: [1] | [3] | [2] | [4] | [5]

OC(CCN1CCCC1)(c1ccccc1)C1CCCCC1 (configuration not stated)
inactive: [1] | [3] | [2] | [4] | [5] | [6]

CNC(=O)c1cnn(-c2nc(N)c3ncn([C@@H]4O[C@H](CO)[C@@H](O)[C@H]4O)c3n2)c1
inactive: [1] | [3] | [2] | [4] | [5]

Brc1cc2ccccc2c2ccccc12
inactive: [1] | [3] | [2]

CC(C)(C)CC(=O)OCC(=O)[C@@]1(O)CC[C@H]2[C@@H]3CCC4=CC(=O)C=C[C@]4(C)[C@H]3[C@@H](O)C[C@@]21C
inactive: [1] | [3] | [2] | [4] | [5]

Clc1ccc(Nc2nnc(Cc3ccncc3)c3ccccc23)cc1
inactive: [1] | [3] | [8] | [5] | [6]

CC(C)=CCC1C(=O)N(c2ccccc2)N(c2ccccc2)C1=O
inactive: [1] | [2] | [4] | [5]

CN1C(=O)N(c2ccccc2Br)Cc2cnc(Nc3ccc4c(c3)OCC(CO)O4)nc21 (configuration not stated)
active: [1] 1.1 µM | [3] 11 µM | [6] 13.8 µM
inactive: [2] | [5]

CC(=O)OCCN(CCOC(C)=O)c1ccc(N=Nc2ccc([N+](=O)[O-])cc2C#N)cc1
inactive: [1] | [3] | [2] | [4] | [5]

CCOC(=O)c1ccccc1C(=C1C=C(Br)C(=O)C(Br)=C1)c1cc(Br)c(O)c(Br)c1
inactive: [1] | [3] | [5]

Cc1ccco1
inactive: [1] | [3] | [2] | [4] | [5] | [6]

CC(=O)NC1(c2cccc(F)c2)CCN(CC[C@@]2(c3ccc(Cl)c(Cl)c3)CN(c3ccccc3)C(=O)CO2)CC1
inactive: [8] | [5]
active: [1] 13.8 µM | [3] 21.9 µM | [2] 15.5 µM | [4] 24.6 µM

COC(=O)[C@H]1[C@H]2C[C@@H]3c4[nH]c5cc(OC)ccc5c4CCN3C[C@H]2C[C@@H](OC(=O)/C=C/c2ccc(O)c(OC)c2)[C@@H]1OC
inactive: [8]
active: [1] 8.41 µM | [3] 10.6 µM | [2] 8.41 µM | [4] 18.8 µM

O=C1c2ccccc2C(=O)C1(O)O
inactive: [1] | [3] | [2] | [4] | [5] | [6]

CC(C)c1nc(CN(C)C(=O)N[C@H](C(=O)N[C@@H](Cc2ccccc2)C[C@H](O)[C@H](Cc2ccccc2)NC(=O)OCc2cncs2)C(C)C)cs1
inactive: [7] | [8]
active: [1] 29.8 µM

CN1CCCC(n2nc(Cc3ccc(Cl)cc3)c3ccccc3c2=O)CC1 (configuration not stated)
inactive: [1] | [7]
active: [2] 21.1 µM

Cc1cc(=O)c2c(O)c3c(O)cc(=O)c4c3c3c(cc(O)c1c23)C(C)(C)C=4O
active: [1] 0.291 µM | [2] 1.84 µM

N#[N+]c1ccc2c(S(=O)(=O)[O-])cccc2c1O
inactive: [1] | [3] | [2] | [5] | [6]

CC1(CN2CCC(n3c(=O)[nH]c4ccccc43)CC2)OCc2ccccc2-n2cccc21 (configuration not stated)
active: [1] 33.5 µM
inactive: [7] | [6]

CC1(C)[C@H](C(=O)O)N2C(=O)C[C@H]2S1(=O)=O
inactive: [1] | [3] | [2] | [8] | [4] | [5]

O=C(O)CCC(=O)C(=O)O
inactive: [1] | [3] | [2] | [4] | [5] | [6]

CN1CCCC(CC2c3ccccc3Sc3ccccc32)C1 (configuration not stated)
active: [1] 29.8 µM | [3] 26.6 µM | [2] 13.3 µM
inactive: [8]

OCCOCC#CCOCCO
inactive: [9] | [3] | [5]

C=CCc1ccccc1OCC(O)CNC(C)C (configuration not stated)
not listed: [1] | [8] | [10]
inactive: all other assays above

NC1[C@H]2CN(c3nc4c(cc3F)c(=O)c(C(=O)O)cn4-c3ccc(F)cc3F)C[C@@H]12 (some centres not stated)
inactive: [3]
active: [9] 29.8 µM

C=C/C(C)=C/C/C=C(\C)CCC=C(C)C
inactive: [9] | [3] | [7] | [10] | [6]

O=C=Nc1cccc(C(F)(F)F)c1
inactive: [9] | [7]

COc1cc(Nc2c(C#N)cnc3cc(OCCCN4CCN(C)CC4)c(OC)cc23)c(Cl)cc1Cl
inactive: [5]
active: [1] 26.6 µM | [4] 26.6 µM

CCCCN1CCCC1C(=O)Nc1c(C)cc(C)cc1C (configuration not stated)
inactive: [1] | [2] | [4] | [5] | [6]

CCCCCC[C@@H](O)C/C=C\CCCCCCCC(=O)O
active: [9] 43.6 µM | [3] 49 µM
inactive: [7] | [10] | [6]

CN1C(=O)OC(C)(C)C1=O
inactive: [9] | [3] | [7] | [2]

O=C1c2ccccc2C(=O)N1CCc1noc(-c2ccc(CN3CCCCCC3)s2)n1
inactive: [9] | [3] | [10] | [2] | [4]

Cc1cc(O)ccc1O
not listed: [1] | [2]
inactive: all other assays above

O=C1CCCCCCCCCCOCCCCO1
inactive: [9] | [3] | [7] | [2] | [5] | [6]

CCCCCCCC/C=C\CCCCCCCCO
not listed: [1] | [8] | [10]
inactive: all other assays above

N#CCCN(CCO)CCO
not listed: [1] | [4]
inactive: all other assays above

CCC(C)(C)OC
not listed: [1] | [5] | [6]
inactive: all other assays above

Cc1cccc(N(C)C(=S)Oc2ccc3c(c2)CCC3)c1
not listed: [1]
inactive: all other assays above

O=C1NCCN1CCO
inactive: [1] | [2] | [5] | [6]

O=C1c2ccccc2C(=O)C1c1nc2ccccc2c(Br)c1O
inactive: [9] | [3] | [7] | [4] | [5] | [6]

CN(C)CCN1C(=O)c2ccccc2N(C)c2ccccc21
not listed: [1]
inactive: all other assays above

O=c1[nH]c2ccc(Cl)cc2o1
inactive: [9] | [3] | [7] | [2] | [5]
